Results: PubChem BioAssay (NCI)
About 79,000 compounds went through this panel and 15% of them were active in at least one assay; those are over-represented in the sample as a whole. A number with no mark means an inactive call. Activity calls are given as the source filed them. Cut-off read from the data, not from the text of the source: active = growth inhibition above about 70%; inactive = the rest.

Tests used:
[1] = NCI Yeast Anticancer Drug Screen. Data for the rad50 strain (AID 155);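 note: 0% = growth of vehicle-only cultures of the same strain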; conditions: S. cerevisiae rad50 strain growth inhibition, hits give high values
Outline: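 Cells are treated with compound, grown, and their growth is then scored against vehicle-only cultures of the same repair-deficient yeast strain.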

[2] = NCI Yeast Anticancer Drug Screen. Data for the mec2-1 strain (AID 157); conditions: S. cerevisiae mec2-1 strain, hits give high values
Outline: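 Each compound was tested on mec2-1 yeast, a strain altered in DNA damage repair or cell cycle control. Growth inhibition is reported relative to vehicle.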

[3] = NCI Yeast Anticancer Drug Screen. Data for the sgs1 mgt1 strain (AID 161);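 note: 0% = growth of cultures given vehicle only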; conditions: S. cerevisiae sgs1 mgt1 strain, hits give high values
Outline: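 Read-out: growth inhibition vs vehicle controls. Cells: mutant yeast strain deficient in DNA damage repair.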

[4] = NCI Yeast Anticancer Drug Screen. Data for the cln2 rad14 strain (AID 165);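 note: 0% = growth equal to vehicle treated cultures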; conditions: S. cerevisiae cln2 rad14 strain, hits give high values
Outline: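 Test compounds were added to cln2 rad14 yeast cultures; inhibition of growth was then determined by comparison with vehicle treatment.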

[5] = NCI Yeast Anticancer Drug Screen. Data for the bub3 strain (AID 167); conditions: S. cerevisiae bub3 mutant strain, hits give high values
Outline: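 Part of a panel of yeast mutants defective in DNA damage repair or cell cycle regulation. Each strain is grown with compound, and inhibition is calculated relative to solvent-treated cultures.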

[6] = NCI Yeast Anticancer Drug Screen. Data for the mlh1 rad18 strain (AID 175); conditions: S. cerevisiae mlh1 rad18 strain growth inhibition, hits give high values
Outline: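 Inhibition values reflect reduced growth of mutant yeast versus vehicle-treated controls following compound exposure; the mutations affect DNA damage repair.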

[7] = at 5.0 µM (retest, dose inferred, filed as 0.5)
[8] = at 50.0 µM (retest, dose inferred, filed as 5.0)

Structure (SMILES)	growth inhibition [1, 7] [%]	growth inhibition [1, 8]	growth inhibition ([1]; at 50.0 µM)	growth inhibition [2, 7] [%]	growth inhibition [2, 8]	growth inhibition ([2]; at 50.0 µM)	growth inhibition [3, 7] [%]	growth inhibition [3, 8]	growth inhibition ([3]; at 50.0 µM)	growth inhibition [4, 7] [%]	growth inhibition [4, 8]	growth inhibition ([4]; at 50.0 µM)	growth inhibition [5, 7] [%]	growth inhibition [5, 8]	growth inhibition ([5]; at 50.0 µM)	growth inhibition [6, 7] [%]	growth inhibition [6, 8]	growth inhibition ([6]; at 50.0 µM)
CCCCOc1ccc(CC(O)CN2CCCCC2C)cc1 (configuration not stated)	22	49%	75.2% (active)	21	51%	52.5%	33	61%	78% (active)	36	57%	73.7% (active)	36	71% (active)	85.6% (active)	24	60%	51%
CCOC(=O)OCCSCCOC(=O)OCC	-14	19%	-4.35%	-12	36%	17.6%	-5	8%	14.2%	15	-6%	13.8%	-9	18%	19%	0	47%	-9.65%
CC1=C(C#N)C(=O)OC1(C)C(CC(=O)c1ccccc1)c1ccccc1 (configuration not stated)	0	3%	-5.3%	5	6%	4.45%	20	16%	4.45%	3	4%	49.8%	2	11%	11.8%	26	23%	1.85%
Cc1ccc(C)c(N2C(=O)C(=O)c3c(C)ccc(C)c32)c1	12	96% (active)	99% (active)	13	66%	99% (active)	12	98% (active)	97.7% (active)	27	23%	89.8% (active)	8	10%	97.8% (active)	14	80% (active)	98.8% (active)
Cc1c(-c2ccccc2)ccnc1/C=N/NC(=S)Nc1ccc(N(C)C)cc1	48	94% (active)	74.8% (active)	38	96% (active)	76.7% (active)	49	93% (active)	70% (active)	43	91% (active)	60.6%	59	94% (active)	81.7% (active)	36	93% (active)	79.6% (active)
COc1ccc2c(N3CCN(C(=O)C(Cl)(Cl)Cl)CC3)cc(C)nc2c1	2	4%	2.05%	1	0%	0.2%	1	0%	-24.6%	0	0%	-2.9%	0	7%	-0.5%	3	4%	2.75%
CCCN(CCC)c1ccc(Cc2ccc(N(CCC)CCC)cc2N)c(N)c1	-3	96% (active)	97.8% (active)	-5	98% (active)	98.3% (active)	-6	99% (active)	44.5%	-1	91% (active)	97% (active)	-1	96% (active)	96.8% (active)	-5	95% (active)	98.1% (active)
CN(C)C(=S)/N=c1\ss/c(=N\C(=S)N(C)C)n1-c1ccc(Cl)cc1	9	9%	94.2% (active)	14	-7%	92.1% (active)	7	13%	95.7% (active)	5	-10%	72.3% (active)	3	-2%	90% (active)	8	29%	96.2% (active)
c1ccc(C2=NCCC(c3ccccc3)S2)cc1 (configuration not stated)	-2	5%	-2.55%	-4	3%	-4.1%	-3	4%	55.5%	-19	-4%	-41.5%	2	0%	68.1%	0	8%	21.9%
